Hits are enriched below; roughly 19% of the tested compounds scored in any of these assays.
TDP1 block = qHTS Assay for Inhibitors of Tyrosyl-DNA Phosphodiesterase (TDP1) | Tyrosyl-DNA phosphodiesterase 1 (Homo sapiens), Q9NUW8 | recombinant TDP1, AlphaScreen DNA substrate cleavage | Potency, µM (doses to about 130 µM), for the others: at the top dose activity change, negative = inhibition, most hits filed as inhibitors | 350,000 compounds, 0.28% hits | AID 485290, 2010; note: potency is the fitted concentration of half-maximal effect; nearly all actives have a fitted effect of over 40% in size
Target sequence (Q9NUW8 whole entry, looked up): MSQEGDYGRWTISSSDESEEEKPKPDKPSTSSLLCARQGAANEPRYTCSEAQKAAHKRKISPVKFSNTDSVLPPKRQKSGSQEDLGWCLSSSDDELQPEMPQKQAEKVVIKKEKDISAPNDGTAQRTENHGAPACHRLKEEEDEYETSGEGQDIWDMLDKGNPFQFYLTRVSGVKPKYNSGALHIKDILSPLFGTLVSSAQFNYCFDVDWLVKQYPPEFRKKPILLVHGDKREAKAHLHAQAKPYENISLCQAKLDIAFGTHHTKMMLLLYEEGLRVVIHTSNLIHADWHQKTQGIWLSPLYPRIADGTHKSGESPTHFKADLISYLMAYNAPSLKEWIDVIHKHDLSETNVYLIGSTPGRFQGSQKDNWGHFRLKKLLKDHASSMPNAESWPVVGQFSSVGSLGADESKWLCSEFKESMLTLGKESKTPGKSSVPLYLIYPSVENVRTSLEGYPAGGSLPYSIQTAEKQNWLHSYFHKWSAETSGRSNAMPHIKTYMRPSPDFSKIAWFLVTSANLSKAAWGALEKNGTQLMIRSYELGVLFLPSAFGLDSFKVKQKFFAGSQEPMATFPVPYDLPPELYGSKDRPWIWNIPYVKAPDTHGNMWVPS
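Steps: enzyme plus compound, 15 min RT; add biotin/phosphotyrosine-FITC oligonucleotide (15 nM final), react 5 min; add donor/acceptor beads (10 ug/ml final), 10 min; read AlphaScreen. Tdp1 at 1 nM final.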
Giardia kill = Small Molecules that selectively kill Giardia lamblia: qHTS. Giardia lamblia trophozoite viability. activity change, % at 7.66 µM, hits read low. 340,000 compounds, 0.15% hits. AID 540267, 2011; in the data active = activity change below about -80%; inconclusive = between about -30% and that limit;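 note: parasites exposed to compound for two days anaerobically before the ATP read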
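Viability, read as ATP luminescence: trophozoites at 100 cells/well, compound added, 48 hrs anaerobic at 37 deg C, then 15-30 min room-temperature development before reading.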
IL1B secr inh = qHTS for Inhibitors of Inflammasome Signaling: IL-1-beta AlphaLISA Primary Screen; THP-1 LPS/ATP IL-1B secretion, AlphaLISA, 16 h; active compounds read low; activity change, % at 57.5 µM; 360,000 compounds, 4.7% hits; AID 743279, 2014; in the data active = activity change below about -50%; inconclusive = mostly about -30% to -49%
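Secreted IL-1B measured by AlphaLISA bead assay after 16 h compound exposure of THP-1 cells; compounds (final up to 57.5 uM) added 1 h before LPS (250 ng/mL) and ATP (1.25 mM) stimulation; lower signal means less secretion.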
ELG1 repair inh = qHTS screen for small molecules that inhibit ELG1-dependent DNA repair in human embryonic kidney (HEK293T) cells expressing luciferase-tagged ELG1 | Potency, µM (series often up to 46.1 µM), inactives show at the highest dose activity change, negative = inhibition, actives largely listed as inhibitors | HEK293T ELG1-luciferase reporter, luminescence, 16 h; DNA damage induced by 5-fluorouridine | AID 504467, 2011 | 330,000 compounds, 2.3% hits; note: potency is the fitted concentration of half-maximal effect; nearly all actives have a fitted effect of over 55% in size
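DMSO vehicle served as the neutral condition. Each well held 2,000 cells given 5-fluorouridine plus compound; after 16 hr at 37 °C/5% CO2, ONE-Glo was added and luciferase measured 30 min later.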
TDP1 cell noCPT = qHTS for Inhibitors of human tyrosyl-DNA phosphodiesterase 1 (TDP1): qHTS in cells in absence of CPT; Potency, µM (doses to about 46.2 µM), without a hit: top-dose activity change, negative = growth inhibition, actives largely listed as inhibitors; DT40 Tdp1-/- hTDP1 cells, no CPT, ATP luminescence, 48 h; 420,000 compounds, 15% hits; AID 686978, 2013; note: potency is the fitted concentration of half-maximal effect; nearly all actives have a fitted effect of over 55% in size
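Compound effects on proliferation are scored in DT40 Tdp1-/-;hTDP1 cells in the absence of CPT. ATP levels (CellTiter-Glo luminescence) are recorded after a ≥48 hr, 37 °C incubation.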
DT40 TDP1 CPT = qHTS for Inhibitors of human tyrosyl-DNA phosphodiesterase 1 (TDP1): qHTS in cells in presence of CPT; chicken DT40 Tdp1-/-;hTDP1 cells + 20 nM CPT, ATP luminescence, 48 h; Potency, µM (highest dose often 46.2 µM), for inactives: at the highest dose activity change, negative = growth inhibition, most hits filed as inhibitors; 420,000 compounds, 12% hits; AID 686979, 2013; note: potency is the fitted concentration of half-maximal effect; nearly all actives have a fitted effect of over 55% in size
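Chicken DT40 Tdp1-/- cells stably complemented with human TDP1 were seeded at 400 cells/well in medium containing 20 nM camptothecin, exposed to pin-transferred compounds, and grown at 37 °C for at least 48 hr. Viability was read as ATP luminescence.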
* marks the source's active call; other numbers are inactive results; ? = inconclusive; / = not tested or not shown; [ ] = another dose, or the depositor's remark. Unless noted, calls come from the whole dose curve; as a rule, active = well fitted curve in the direction sought with a large enough effect; inconclusive = small, poorly fitted or top-dose-only effect, or another doubt; inactive = no such curve, though single readings can be large; an effect the other way counts as inactive or inconclusive. % is set by controls: 0 for no effect and ±100 for the full control effect.

SMILES | TDP1 block | Giardia kill | IL1B secr inh | ELG1 repair inh | TDP1 cell noCPT | DT40 TDP1 CPT
O=C(NNc1c2ccccc2nc2ccccc12)c1ccccc1O | 8% | -3 | -12 | ? | 21µM* | ?
Cc1ccc(C(=O)OCC(=O)N(C)C2CCS(=O)(=O)C2)cc1S(=O)(=O)N1CCCCC1 (stereo not given) | / | 1 | 6 | 3% | -10% | -1%
C=CC[C@@H](CC(=O)N[C@H](CO)Cc1ccccc1)C(=O)N[C@H](COC(=O)[C@H](CC=C)CC(=O)OC(C)(C)C)Cc1c[nH]c2ccccc12 | / | 4 | -6 | / | ? | ?
CC(=O)Nc1cc(-c2ccccc2)cn2c(-c3ccc(F)c(Cl)c3)cnc12 | / | / | -12 | / | ? | 23µM*
COc1cc(C2NCC(c3ccc(Cl)cc3Cl)c3c2[nH]c2ccccc32)cc(OC)c1OC (stereo not given) | 5% | 10 | -66* | 1% | 18µM* | ?
Cc1ccc2nc(/N=C(\N)NC(=O)N3c4ccccc4Sc4ccccc43)nc(C)c2c1 | 1% | 4 | 5 | -7% | 9.2µM* | ?
COC(=O)C1CCCCN1Cc1nc(N2CCCCC2)c2cc(OC)c(OC)cc2n1 (stereo not given) | / | / | / | / | -24% | 20%[9.04 µM]
Cc1ccc(C)c(S(=O)(=O)N2CCN(C(=O)[C@H](Cc3ccccc3)NC(=O)c3ccco3)CC2)c1 | 3% | 3 | 27 | ? | 16µM* | 23µM*
Cc1cc(Nc2ccc(F)c(F)c2)nc(-c2ccccc2O)n1 | 0% | 4 | 0 | -1% | -26% | -21%
O=[N+]([O-])c1ccc(/C=N/Nc2nc(N3CCCCC3)nc(N3CCCCC3)n2)o1 | 11% | -84* | -26 | 23µM* | 18µM* | ?
O=C(NNc1ccccc1[N+](=O)[O-])Nc1ccc(Cl)c(Cl)c1 | 9% | 3 | -93* | -28% | ? | ?
Cc1ccc2nc(-c3cccc(S(=O)(=O)N(C)C)c3)cn2c1 | -3% | 5 | -14 | ? | ? | ?
CN(Cc1ccccc1)C(=O)c1ccc2c(c1)N(Cc1ccccc1Cl)C(=O)c1ccccc1S2 | 5% | / | / | / | ? | ?
CCOc1ccc(CN2CCc3nc(Nc4ccc(OC)cc4OC)ncc3C2)cc1 | 4% | / | / | / | ? | 21µM*
CCn1c(COc2ccc(C)cc2)nnc1SCC(=O)Nc1cc(OC)ccc1OC | 5% | -9 | -5 | ? | 21µM* | ?
Cc1cc(C)cc(C(=O)Nc2nc3ccccc3[nH]2)c1 | / | -7 | -9 | ? | 23µM* | ?
CCOc1ccc(CCNC(=O)C(C)N2C(=O)CC(C)(C)Sc3ccccc32)cc1 (stereo not given) | / | 2 | -11 | -4% | ? | ?
CCSc1nc2sc3c(c2c(=O)n1-c1ccccc1)CCN(C(C)C)C3 | / | -1 | -27 | -28% | 21µM* | 10µM*
CC(C)CC1C(=O)N(Cc2cn(Cc3ccco3)nn2)CCS(=O)(=O)N1Cc1ccc(-c2ccc(Cl)cc2)cc1 (stereo not given) | / | / | -53* | / | 13µM* | 18µM*
CCC(=O)c1ccc(OCC(=O)OCC(=O)N(C)CC(=O)Nc2ccc(F)cc2)cc1 | / | -14 | 19 | 1% | 2% | -18%
Cc1cc(Br)ccc1NC(=O)C(NS(=O)(=O)c1cccs1)c1ccccc1 (stereo not given) | -4% | / | / | / | ? | ?
NC(=O)Cn1c(-c2nonc2N)nc2ccccc21 | 0% | -3 | 3 | 3% | 4% | 1%
COc1ccccc1CNC(=O)c1cn(C)c(=O)c2cc(OC)c(OC)cc12 | 6% | -21 | 21 | 8% | 21µM* | 18µM*
COc1ccccc1NC(=O)NC1(C(=O)N2CCCCC2)CCCCC1 | 6% | 14 | -76* | -4% | 5% | -21%
Cc1ccc(-c2nnc(Nc3ccc(Cl)c(Cl)c3)c3ccccc23)cc1S(=O)(=O)NCCO | 1%[12.3 µM] | / | / | / | 18µM* | 18µM*
SMILES | TDP1 block | Giardia kill | IL1B secr inh | ELG1 repair inh | TDP1 cell noCPT | DT40 TDP1 CPT
O=C(CCCC(=O)c1ccc(O)cc1)c1ccc(O)cc1 | 2% | 5 | 2 | ? | ? | -24%
CC(NC(=O)C1CCCN(C(=O)N(C)C)C1)c1ccccc1 (stereo not given) | 1% | 10 | 7 | 18% | 1% | 1%
CN1CCCN(c2ncnc3scc(-c4ccc(F)cc4)c23)CC1 | 0% | 4 | -7 | 10% | ? | -21%
O=C(NC(=S)NCc1nc2ccccc2[nH]1)c1ccc(F)cc1 | 2% | -1 | -12 | ? | ? | -9%
COc1ccccc1NC(=O)Cn1c(=O)oc2cc(S(=O)(=O)NCc3ccccc3)ccc21 | 1% | / | / | / | ? | ?
O=c1[nH]c(=S)[nH]c2c1C(c1ccc(F)cc1)OC(CCC(F)(F)F)C2 (stereo not given) | / | / | 13 | / | -5% | 0%
Cc1cc(OCC(=O)N2CCC(O)CC2)c2c(C)cc(=O)oc2c1 | 3% | ? | -7 | -13% | 12% | 10%
Fc1ccc(CNc2nc(-c3ccccc3)cc(C(F)(F)F)n2)cc1 | -15% | / | / | / | ? | 21µM*
O/N=C1\CCCc2ccc(Cl)cc21 | -1% | -7 | 22 | 10% | -28% | 3%
CCNC(=O)/C(C#N)=C/c1c(N(Cc2ccccc2)Cc2ccccc2)nc2ccccn2c1=O | 1% | 16 | -55* | 12µM* | ? | ?
Cc1ccccc1NC(=O)COC(=O)c1ccc(S(C)(=O)=O)c([N+](=O)[O-])c1 | 0% | -6 | -96* | ? | 4µM* | 2.5µM*
Cc1ccc(C(=O)N(CN2CCCC2=O)c2ccccc2)cc1C | 2% | 9 | 21 | -2% | ? | ?
Clc1ccc(-c2noc(CSc3nnc(Cc4cccs4)n3-c3ccccc3)n2)cc1 | 8% | 11 | 0 | -25% | ? | ?
c1ccc(Cc2cc[n+](Cc3ccccn3)cc2)cc1 | 4% | -6 | 60 | 0% | 9.2µM* | 21µM*

Compound activity from PubChem.
